Measured values: the supplement of paper PMC11732987, “Enantioselective OTUD7B fragment discovery through chemoproteomics screening and high-throughput optimisation” (Communications Chemistry, 2025)

Assays:
Assay in all cases: log2 ratio of Biotin-Ahx-Ub-VS probe labelling (fragment/DMSO); higher = less target engagement (more negative = stronger competition), active = hit call of the paper (q ≤ 0.05, log2 ratio ≤ -1)
Conditions in all cases: compound concentration: 200 uM; treatment time: 3 h
USP9X = USP9X (UniProt Q93008)
USP9X, sequence (Q93008 whole entry, the tested form may be a part): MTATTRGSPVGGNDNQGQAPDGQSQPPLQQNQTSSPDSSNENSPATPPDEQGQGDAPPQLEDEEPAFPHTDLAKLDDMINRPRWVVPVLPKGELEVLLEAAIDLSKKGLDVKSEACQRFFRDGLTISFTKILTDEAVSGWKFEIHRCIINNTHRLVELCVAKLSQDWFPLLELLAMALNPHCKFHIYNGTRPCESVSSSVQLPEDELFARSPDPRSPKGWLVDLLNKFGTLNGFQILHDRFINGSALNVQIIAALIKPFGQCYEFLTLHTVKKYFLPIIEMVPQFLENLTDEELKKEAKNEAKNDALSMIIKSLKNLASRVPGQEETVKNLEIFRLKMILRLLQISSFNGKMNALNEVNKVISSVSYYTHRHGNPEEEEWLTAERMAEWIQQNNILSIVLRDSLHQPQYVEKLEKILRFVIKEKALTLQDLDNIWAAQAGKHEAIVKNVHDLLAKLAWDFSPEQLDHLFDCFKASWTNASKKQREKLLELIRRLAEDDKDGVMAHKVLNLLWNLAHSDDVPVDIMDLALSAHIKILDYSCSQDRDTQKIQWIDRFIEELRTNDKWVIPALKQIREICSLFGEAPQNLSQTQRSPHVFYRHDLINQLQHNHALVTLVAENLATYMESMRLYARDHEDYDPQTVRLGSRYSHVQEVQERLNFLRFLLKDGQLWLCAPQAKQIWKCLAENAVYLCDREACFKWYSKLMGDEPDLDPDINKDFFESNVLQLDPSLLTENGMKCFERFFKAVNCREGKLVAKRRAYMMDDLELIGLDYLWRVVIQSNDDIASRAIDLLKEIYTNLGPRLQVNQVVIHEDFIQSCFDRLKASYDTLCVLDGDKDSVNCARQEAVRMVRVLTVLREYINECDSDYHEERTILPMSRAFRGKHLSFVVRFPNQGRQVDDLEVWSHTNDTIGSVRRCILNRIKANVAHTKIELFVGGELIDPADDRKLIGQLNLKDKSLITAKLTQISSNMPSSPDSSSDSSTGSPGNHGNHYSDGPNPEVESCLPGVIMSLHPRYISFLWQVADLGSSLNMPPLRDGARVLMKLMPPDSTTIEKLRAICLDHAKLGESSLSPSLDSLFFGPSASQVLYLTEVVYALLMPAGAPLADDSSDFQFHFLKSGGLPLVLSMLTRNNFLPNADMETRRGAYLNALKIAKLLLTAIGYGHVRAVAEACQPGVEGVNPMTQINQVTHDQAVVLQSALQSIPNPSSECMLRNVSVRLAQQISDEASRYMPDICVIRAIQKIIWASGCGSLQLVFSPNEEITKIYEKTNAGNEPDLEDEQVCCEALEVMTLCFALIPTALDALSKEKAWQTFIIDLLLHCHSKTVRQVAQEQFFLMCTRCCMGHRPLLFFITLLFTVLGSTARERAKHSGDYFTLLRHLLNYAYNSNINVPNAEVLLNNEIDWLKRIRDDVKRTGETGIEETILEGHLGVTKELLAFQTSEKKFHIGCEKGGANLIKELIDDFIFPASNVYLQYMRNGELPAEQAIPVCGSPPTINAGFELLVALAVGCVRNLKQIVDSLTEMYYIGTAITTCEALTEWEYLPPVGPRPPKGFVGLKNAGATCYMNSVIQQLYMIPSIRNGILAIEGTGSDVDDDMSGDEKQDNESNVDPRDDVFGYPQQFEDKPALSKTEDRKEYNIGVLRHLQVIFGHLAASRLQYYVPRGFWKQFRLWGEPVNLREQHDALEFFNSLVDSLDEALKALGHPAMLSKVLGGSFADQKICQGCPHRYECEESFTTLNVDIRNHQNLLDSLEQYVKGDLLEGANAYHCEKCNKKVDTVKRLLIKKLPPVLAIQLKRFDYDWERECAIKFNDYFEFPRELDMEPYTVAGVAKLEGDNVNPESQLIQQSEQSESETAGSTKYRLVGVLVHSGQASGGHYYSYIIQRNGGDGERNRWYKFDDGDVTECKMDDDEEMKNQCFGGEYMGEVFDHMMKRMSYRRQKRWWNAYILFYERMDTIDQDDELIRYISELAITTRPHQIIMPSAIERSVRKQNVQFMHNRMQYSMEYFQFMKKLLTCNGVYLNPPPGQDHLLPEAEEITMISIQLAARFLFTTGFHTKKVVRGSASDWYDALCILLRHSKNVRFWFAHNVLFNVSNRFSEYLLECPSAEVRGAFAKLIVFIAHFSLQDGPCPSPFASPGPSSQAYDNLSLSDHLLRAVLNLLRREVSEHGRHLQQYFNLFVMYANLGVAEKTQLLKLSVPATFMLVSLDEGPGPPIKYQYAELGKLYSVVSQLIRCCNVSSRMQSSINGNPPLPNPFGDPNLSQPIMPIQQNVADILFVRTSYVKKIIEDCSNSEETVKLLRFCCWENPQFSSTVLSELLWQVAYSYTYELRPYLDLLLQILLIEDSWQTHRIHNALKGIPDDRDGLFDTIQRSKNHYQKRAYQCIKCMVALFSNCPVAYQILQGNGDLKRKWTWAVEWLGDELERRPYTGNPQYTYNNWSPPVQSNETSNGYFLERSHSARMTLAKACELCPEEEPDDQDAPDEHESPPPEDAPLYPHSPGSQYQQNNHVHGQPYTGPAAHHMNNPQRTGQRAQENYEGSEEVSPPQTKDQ
In short: (§1)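 In triplicate, 495 µg of HEK293T lysate per sample was incubated with fragment at 200 µM or vehicle for 3 h. Biotin-Ahx-Ub-VS was then added to 0.5 µM final for 1 h, and labelled DUBs were captured with NeutrAvidin, digested with LysC and trypsin, and measured by diaPASEF LC-MS/MS. Data are average log2 fragment/vehicle ratios by unpaired t-test from global-median-normalised Spectronaut label-free quantities, restricted to proteins with ≥2 unique peptides.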

UniProt O00487 = molecular target: UniProt O00487
UniProt O00487, sequence (O00487 whole entry): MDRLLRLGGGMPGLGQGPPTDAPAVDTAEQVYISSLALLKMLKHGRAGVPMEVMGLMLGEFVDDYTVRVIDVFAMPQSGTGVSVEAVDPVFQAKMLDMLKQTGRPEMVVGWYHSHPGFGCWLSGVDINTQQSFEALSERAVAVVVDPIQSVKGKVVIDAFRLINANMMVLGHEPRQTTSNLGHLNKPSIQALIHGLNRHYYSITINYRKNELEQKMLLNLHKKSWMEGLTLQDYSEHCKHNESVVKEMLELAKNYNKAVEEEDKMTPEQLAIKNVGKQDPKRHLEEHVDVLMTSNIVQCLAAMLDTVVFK
In short: as §1

UniProt O00507 = molecular target: UniProt O00507
In short: as §1

UniProt P51784 = molecular target: UniProt P51784
UniProt P51784, sequence (P51784 whole entry): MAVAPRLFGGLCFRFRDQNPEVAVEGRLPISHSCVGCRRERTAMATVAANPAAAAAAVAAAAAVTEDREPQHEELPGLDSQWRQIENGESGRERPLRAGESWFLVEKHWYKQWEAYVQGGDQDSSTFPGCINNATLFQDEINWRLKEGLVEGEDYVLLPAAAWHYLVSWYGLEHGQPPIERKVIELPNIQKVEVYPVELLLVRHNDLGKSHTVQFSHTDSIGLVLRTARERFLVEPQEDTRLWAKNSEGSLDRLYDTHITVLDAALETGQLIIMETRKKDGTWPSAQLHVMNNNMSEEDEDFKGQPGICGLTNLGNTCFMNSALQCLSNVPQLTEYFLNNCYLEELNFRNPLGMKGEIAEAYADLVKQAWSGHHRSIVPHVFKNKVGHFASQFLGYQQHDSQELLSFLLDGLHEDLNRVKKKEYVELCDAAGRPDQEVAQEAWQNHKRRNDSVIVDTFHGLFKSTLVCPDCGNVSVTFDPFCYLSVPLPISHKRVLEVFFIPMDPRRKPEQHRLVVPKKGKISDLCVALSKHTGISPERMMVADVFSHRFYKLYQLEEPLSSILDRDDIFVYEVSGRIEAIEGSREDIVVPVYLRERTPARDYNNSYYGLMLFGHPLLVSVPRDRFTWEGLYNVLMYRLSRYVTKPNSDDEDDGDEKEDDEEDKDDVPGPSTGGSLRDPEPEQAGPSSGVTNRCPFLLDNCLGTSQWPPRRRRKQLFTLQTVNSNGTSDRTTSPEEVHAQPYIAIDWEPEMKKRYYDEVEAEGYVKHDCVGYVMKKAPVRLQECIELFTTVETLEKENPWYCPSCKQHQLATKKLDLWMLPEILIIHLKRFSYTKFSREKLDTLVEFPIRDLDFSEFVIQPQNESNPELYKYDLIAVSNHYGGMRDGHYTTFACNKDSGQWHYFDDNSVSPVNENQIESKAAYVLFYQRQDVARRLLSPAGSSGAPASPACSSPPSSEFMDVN
In short: as §1

UniProt Q5T2D3 = molecular target: T1, UniProt Q5T2D3
T1 sequence (whole entry): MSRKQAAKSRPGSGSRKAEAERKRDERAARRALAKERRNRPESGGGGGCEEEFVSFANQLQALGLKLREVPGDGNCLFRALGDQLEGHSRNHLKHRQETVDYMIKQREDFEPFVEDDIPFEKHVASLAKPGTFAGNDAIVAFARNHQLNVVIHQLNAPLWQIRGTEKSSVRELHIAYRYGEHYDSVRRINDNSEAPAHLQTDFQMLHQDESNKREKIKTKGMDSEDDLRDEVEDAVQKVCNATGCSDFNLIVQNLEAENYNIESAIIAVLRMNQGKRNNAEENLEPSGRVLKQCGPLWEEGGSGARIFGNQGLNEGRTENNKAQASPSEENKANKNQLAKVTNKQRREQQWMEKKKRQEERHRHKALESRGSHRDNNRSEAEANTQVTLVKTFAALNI
In short: as §1

UniProt Q8TE49 = molecular target: T2, UniProt Q8TE49
T2 sequence (whole entry): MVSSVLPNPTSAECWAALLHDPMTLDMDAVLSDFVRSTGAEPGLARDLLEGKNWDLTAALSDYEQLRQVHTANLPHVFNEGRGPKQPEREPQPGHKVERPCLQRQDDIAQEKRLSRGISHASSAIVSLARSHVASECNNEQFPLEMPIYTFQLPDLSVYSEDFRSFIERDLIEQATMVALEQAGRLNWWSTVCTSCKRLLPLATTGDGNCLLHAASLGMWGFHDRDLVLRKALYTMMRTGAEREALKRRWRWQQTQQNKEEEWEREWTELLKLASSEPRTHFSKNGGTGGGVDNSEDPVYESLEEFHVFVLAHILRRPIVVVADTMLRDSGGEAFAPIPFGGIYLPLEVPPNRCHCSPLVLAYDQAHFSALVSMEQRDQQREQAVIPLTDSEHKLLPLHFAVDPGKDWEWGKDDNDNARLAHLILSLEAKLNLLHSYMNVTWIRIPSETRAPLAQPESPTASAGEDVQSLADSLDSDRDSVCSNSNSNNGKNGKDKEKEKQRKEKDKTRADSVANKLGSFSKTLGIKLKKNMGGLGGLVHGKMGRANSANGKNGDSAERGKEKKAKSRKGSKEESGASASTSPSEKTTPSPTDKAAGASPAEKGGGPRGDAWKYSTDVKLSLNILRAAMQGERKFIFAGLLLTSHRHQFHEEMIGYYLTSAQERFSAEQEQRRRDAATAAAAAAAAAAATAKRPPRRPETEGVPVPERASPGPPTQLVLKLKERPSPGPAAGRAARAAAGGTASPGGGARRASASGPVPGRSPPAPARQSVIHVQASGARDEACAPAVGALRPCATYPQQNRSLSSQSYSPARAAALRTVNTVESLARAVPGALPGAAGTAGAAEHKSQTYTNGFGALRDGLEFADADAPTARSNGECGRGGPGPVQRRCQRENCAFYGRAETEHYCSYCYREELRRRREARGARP
In short: as §1

UniProt Q9P2H5 = molecular target: T3, UniProt Q9P2H5
T3 sequence (whole entry): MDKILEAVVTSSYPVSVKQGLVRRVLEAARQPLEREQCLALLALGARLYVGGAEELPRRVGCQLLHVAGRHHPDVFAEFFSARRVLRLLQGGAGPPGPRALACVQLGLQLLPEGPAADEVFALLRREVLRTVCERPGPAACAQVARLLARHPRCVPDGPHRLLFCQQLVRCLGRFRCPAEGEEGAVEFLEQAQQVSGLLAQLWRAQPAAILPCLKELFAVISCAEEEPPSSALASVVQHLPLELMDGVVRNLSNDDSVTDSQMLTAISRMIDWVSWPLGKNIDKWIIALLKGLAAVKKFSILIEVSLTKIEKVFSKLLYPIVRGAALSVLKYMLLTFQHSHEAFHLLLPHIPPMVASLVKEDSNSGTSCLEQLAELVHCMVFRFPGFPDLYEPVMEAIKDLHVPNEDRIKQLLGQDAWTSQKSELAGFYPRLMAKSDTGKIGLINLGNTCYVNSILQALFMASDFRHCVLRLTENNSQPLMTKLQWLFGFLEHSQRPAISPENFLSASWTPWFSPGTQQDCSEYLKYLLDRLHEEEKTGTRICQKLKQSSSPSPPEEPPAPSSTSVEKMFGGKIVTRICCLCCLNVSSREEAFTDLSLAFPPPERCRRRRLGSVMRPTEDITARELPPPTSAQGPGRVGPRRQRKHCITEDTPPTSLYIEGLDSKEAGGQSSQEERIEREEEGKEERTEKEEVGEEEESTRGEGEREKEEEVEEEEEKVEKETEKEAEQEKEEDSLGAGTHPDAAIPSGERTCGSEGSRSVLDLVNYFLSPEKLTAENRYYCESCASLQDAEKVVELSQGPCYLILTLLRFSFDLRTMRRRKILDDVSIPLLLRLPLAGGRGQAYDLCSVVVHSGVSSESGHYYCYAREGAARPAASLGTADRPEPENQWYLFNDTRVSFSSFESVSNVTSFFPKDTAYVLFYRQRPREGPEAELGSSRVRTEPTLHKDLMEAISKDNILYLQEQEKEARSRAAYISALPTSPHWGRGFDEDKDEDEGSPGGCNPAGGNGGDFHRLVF
In short: as §1

UniProt Q9UGI0 = molecular target: T4, UniProt Q9UGI0
T4 sequence (whole entry): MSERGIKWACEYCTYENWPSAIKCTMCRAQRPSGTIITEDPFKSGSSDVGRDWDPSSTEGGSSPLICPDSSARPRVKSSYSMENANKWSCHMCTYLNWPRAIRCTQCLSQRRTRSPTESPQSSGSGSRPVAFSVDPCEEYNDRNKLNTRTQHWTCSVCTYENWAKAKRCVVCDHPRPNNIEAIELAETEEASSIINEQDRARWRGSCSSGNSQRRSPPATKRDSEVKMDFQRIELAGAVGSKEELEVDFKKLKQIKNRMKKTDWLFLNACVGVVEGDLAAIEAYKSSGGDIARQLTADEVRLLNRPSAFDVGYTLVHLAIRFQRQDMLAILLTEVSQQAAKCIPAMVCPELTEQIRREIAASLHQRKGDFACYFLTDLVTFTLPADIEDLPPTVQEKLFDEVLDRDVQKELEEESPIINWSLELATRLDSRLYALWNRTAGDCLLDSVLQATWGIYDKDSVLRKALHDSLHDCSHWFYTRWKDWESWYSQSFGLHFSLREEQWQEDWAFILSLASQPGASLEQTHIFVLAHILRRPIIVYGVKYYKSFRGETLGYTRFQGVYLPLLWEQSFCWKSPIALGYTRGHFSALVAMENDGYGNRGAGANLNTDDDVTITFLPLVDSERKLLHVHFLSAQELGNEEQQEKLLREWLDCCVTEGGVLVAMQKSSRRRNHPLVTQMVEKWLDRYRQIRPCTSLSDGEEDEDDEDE
In short: as §1

YOD1 = molecular target: T5, YOD1 (UniProt Q5VVQ6)
T5 sequence (whole entry): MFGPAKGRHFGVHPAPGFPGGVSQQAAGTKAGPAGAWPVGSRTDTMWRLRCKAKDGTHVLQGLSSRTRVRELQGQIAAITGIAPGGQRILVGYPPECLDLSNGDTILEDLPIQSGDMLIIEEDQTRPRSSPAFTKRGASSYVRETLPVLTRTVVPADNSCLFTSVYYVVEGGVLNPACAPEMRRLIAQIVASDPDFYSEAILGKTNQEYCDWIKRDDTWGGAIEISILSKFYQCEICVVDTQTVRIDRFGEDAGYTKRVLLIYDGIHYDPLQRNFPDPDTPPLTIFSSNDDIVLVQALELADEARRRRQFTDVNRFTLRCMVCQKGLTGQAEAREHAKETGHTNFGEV
In short: as §1

Measured: log2 ratio of Biotin-Ahx-Ub-VS probe labelling

CN(CCc1ncc(Br)cn1)C(=O)CCl.Cl
inactive: USP9X -0.319 | UniProt O00487 -0.0172 | UniProt O00507 -0.225 | UniProt P51784 -0.0725 | UniProt Q5T2D3 -0.508 | UniProt Q9P2H5 -0.437 | UniProt Q9UGI0 -0.752 | YOD1 0.0394
active: UniProt Q8TE49 -1.75
